Test results: PubChem BioAssay (NCATS)
Where “and” joins values, the source holds several entries; their conditions need not be identical. Equal entries are not always repeated. Records with an inconclusive call do not appear. Calls of active or inactive are those of the source. Unless noted, calls come from the whole dose curve; as a rule, active = well fitted curve in the direction sought with a large enough effect; inconclusive = small, poorly fitted or top-dose-only effect, or another doubt; inactive = no such curve, though single readings can be large; an effect the other way counts as inactive or inconclusive.

Tests used:
[1] = system: HIV-1 nucleocapsid protein NCp7 (binding to TG oligonucleotide); experiment: HIV Nucleocapsid (AID 346; call rule not given here;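 note: potency is the fitted concentration of half-maximal effect; potency is for inhibitors that block NC binding and lower polarization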); conditions: HIV-1 NC / fluorescein-TGTGTGTG probe, fluorescence polarization
Summary of the method: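 NCp7 100 nM + fluorescein TG4xF 10 nM; Hepes pH 7.5/250mM NaCl/1uM ZnCl2/0.004% PEG 20000; 1 hr RT; FP, 45 s exposure; oligo-only wells as negative control.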

C2A = experiment: qHTS profiling for inhibitors of Plasmodium falciparum proliferation (AID 504749);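 note: 0% = DMSO vehicle and full inhibition = artemisinin control; nearly all actives have a fitted effect of over 60% in size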; conditions: P. falciparum in erythrocytes, SYBR Green DNA, 72 h; series mostly up to 28.7 µM
Summary of the method: (§1)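 Parasite proliferation within erythrocytes, 72 h exposure. Endpoint: SYBR Green I fluorescence after overnight lysis at room temperature. Controls: 0.29 uM artemisinin, DMSO.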

CP237 = experiment: as above; conditions: P. falciparum in erythrocytes, SYBR Green DNA, 72 h; series mostly up to 28.7 µM
Summary of the method: as §1

CP247 = experiment: as above; conditions: P. falciparum in erythrocytes, SYBR Green DNA, 72 h; series mostly up to 28.7 µM
Summary of the method: as §1

JCK = experiment: as above; conditions: P. falciparum in erythrocytes, SYBR Green DNA, 72 h; series mostly up to 28.7 µM
Summary of the method: as §1

CP211 = experiment: as above; conditions: P. falciparum in erythrocytes, SYBR Green DNA, 72 h; series mostly up to 28.7 µM
Summary of the method: as §1

[2] = Cell Viability - LYMP2-009 (AID 968); conditions: LYMP2-009 lymphoblastoid cell viability; series mostly up to 92.2 µM;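 note: 0% = DMSO alone and the full-kill end = tetraoctylammonium bromide at 92 µM; nearly all actives have a fitted effect of over 55% in size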
[3] = Cell Viability - LYMP2-006 (AID 978); conditions: LYMP2-006 lymphoblastoid cell viability, qHTS; series mostly up to 92.2 µM;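 note: cells exposed to compound for 24 hours; nearly all actives have a fitted effect of over 60% in size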; note: potency is the fitted concentration of half-maximal effect; for activity change, negative = cytotoxicity: % is set by controls: 0 for no effect and ±100 for the full control effect
Summary of the method: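 Concentration-dependent loss of intracellular ATP in a human lymphoblastoid line after 24 hr treatment at 37 C was measured by CellTiter-Glo luminescence, with AC50 values obtained from standard Hill-equation modelling.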

[4] = Cell Viability - LYMP2-020 (AID 986); conditions: series mostly up to 92.2 µM; note: nearly all actives have a fitted effect of over 55% in size; note: potency is the fitted concentration of half-maximal effect
Summary of the method: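 Luminescent ATP signal (CellTiter-Glo, 30 min at room temperature) is the read-out after 24 h compound treatment of lymphoblastoid cells at 37 C. AC50 values come from Hill-equation fits across concentrations.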

[5] = Cell Viability - LYMP2-026 (AID 989); conditions: LYMP2-026 lymphoblastoid cell viability, qHTS; series mostly up to 92.2 µM; note: nearly all actives have a fitted effect of over 50% in size; note: potency is the fitted concentration of half-maximal effect
Summary of the method: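 Luminescent ATP signal (CellTiter-Glo, 30 min room temperature) measures viable lymphoblastoid cells after 24 hr compound treatment at 37 C. Decreased ATP reflects acute toxicity; AC50 values come from Hill-equation modeling.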

[6] = Cell Viability - LYMP1-002 - Assay at 40 hr (AID 994); conditions: LYMP1-002 lymphoblastoid cell viability; series mostly up to 92.2 µM;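 note: 0% = DMSO only and full inhibition = 92 µM tetraoctylammonium bromide; nearly all actives have a fitted effect of over 60% in size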
Summary of the method: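 Luminescent ATP signal served as the viability readout, with decreases taken as toxicity. Cells were treated with compounds across a concentration range for 40 hours at 37 C, and AC50 values came from standard Hill modeling.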

[7] = Cell Viability - N2a (AID 540); conditions: N2a mouse neuroblastoma cell viability; at 92.2 µM (top of the series);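 note: cells exposed to compound for 40 h at 37 °C; plate controls were DMSO alone for no effect and tamoxifen control for full effect; nearly all actives have a fitted effect of over 45% in size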
Summary of the method: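 Luminescent ATP signal (CellTiter-Glo, 20 min at room temperature) served as the viability read-out after N2a cells were treated with compounds for 40 hours at 37 °C. Concentration-response data were fitted to the Hill equation for AC50.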

[8] = Cell Viability - H-4-II-E (AID 543); conditions: H-4-II-E rat hepatoma viability; series mostly up to 92.2 µM; note: % is set by controls: 0 for no effect and ±100 for the full control effect; nearly all actives have a fitted effect of over 35% in size
Summary of the method: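 Luminescent ATP signal (CellTiter-Glo) served as the viability read-out, with cytotoxicity seen as a concentration-dependent ATP drop. Cells were treated for 40 hours in complete medium. AC50 values derive from Hill-equation modelling.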

[9] = Cell Viability - LYMP1-002 - Assay at 16 hr (AID 948); conditions: LYMP1-002 lymphoblastoid cell viability; series mostly up to 92.2 µM;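 note: 0% = DMSO alone and full effect = 92 µM tetraoctylammonium bromide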
Summary of the method: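 Acute cytotoxicity is scored as a concentration-dependent fall in intracellular ATP in a human lymphoblastoid line (LYMP1-002) after 16 hr compound exposure at 37 C, measured by luciferase luminescence.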

[10] = MultiTox-Fluor Cytotoxicity Assay - LYMP1-002 - Dead Cells (AID 960); conditions: LYMP1-002 lymphoblastoid cells, dead-cell protease fluorescence; series mostly up to 46.1 µM; note: nearly all actives have a fitted effect of over 60% in size; note: potency is the fitted concentration of half-maximal effect
Summary of the method: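 LYMP1-002 cells 2500/well; 5 hr 37 C pre-incubation; compound 16 hr 37 C; MultiTox-Fluor reagent 60 min RT; dead-cell fluor Ex/Em 485/520. Norm. to DMSO (0%) vs 15 uM tetraoctylammonium bromide (100%); Hill AC50.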

[11] = MultiTox-Fluor Cytotoxicity Assay - LYMP1-003 - Live Cells (AID 962); conditions: LYMP1-003 lymphoblastoid cells, MultiTox-Fluor live-cell protease fluorescence; series mostly up to 92.2 µM;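 note: cells exposed to compound for 16 hours at 37 °C; 0% = DMSO only and full loss = 92 µM tetraoctylammonium bromide; cytotoxic hits lower the live-cell protease signal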
Summary of the method: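 qHTS, 1536-well; 2500 cells/well LYMP1-003; 5 hr 37 C settle; cpd 16 hr 37 C; MultiTox-Fluor reagent 60 min RT; live-cell protease fluor. 405/510; Hill-fit AC50; tetraoctylammonium bromide pos. ctrl.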

[12] = Cell Viability - LYMP1-003 - Assay at 24 hr (AID 963); conditions: LYMP1-003 lymphoblastoid cell viability; series mostly up to 92.2 µM;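 note: plate controls were DMSO only for no effect and tetraoctylammonium bromide positive control for full effect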
Summary of the method: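 Cells seeded at 2500/well, 5 hr at 37 C; compounds added; 24 hr at 37 C; CellTiter-Glo added, 30 min room temperature; luminescence read. Decrease in ATP taken as cytotoxicity, AC50 from Hill modelling.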

[13] = Cell Viability - LYMP2-023 (AID 975); conditions: LYMP2-023 lymphoblastoid cell viability; series mostly up to 92.2 µM;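 note: cellular ATP measured by luciferase luminescence as viability proxy; cells exposed to compound for 24 hours at 37 °C; plate controls were DMSO only for no effect and 92 µM tetraoctylammonium bromide control for full effect; nearly all actives have a fitted effect of over 55% in size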
Summary of the method: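 2500 cells/well, 5 hr 37 C; cpd 24 hr 37 C; CellTiter-Glo, 30 min RT; luminescence. qHTS conc-response, Hill fit -> AC50. Pos ctrl tetraoctylammonium bromide.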

[14] = Cell Viability - LYMP2-012 (AID 982); conditions: LYMP2-012 lymphoblastoid cell viability qHTS; series mostly up to 92.2 µM;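 note: cellular ATP by luciferase luminescence where a drop means cytotoxicity; cells exposed to compound for one day before reading; 0% = DMSO only and full loss = 92 µM tetraoctylammonium bromide; nearly all actives have a fitted effect of over 55% in size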
[15] = Cell Viability - LYMP2-018 (AID 985); conditions: LYMP2-018 lymphoblastoid cells, viability (qHTS); series mostly up to 92.2 µM;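 note: compound exposure lasted 24 hr at 37 °C; plate controls were DMSO only for no effect and tetraoctylammonium bromide at 92 µM for full effect; nearly all actives have a fitted effect of over 50% in size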
Summary of the method: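 Luminescent ATP signal (CellTiter-Glo, read after 30 min at room temperature) reports viable cells after 24 hr compound treatment at 37 C. Concentration-response data were fitted to the standard Hill equation for AC50.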

CN1CCCC2(CCN(C(=O)c3ccco3)CC2)C1
inactive: Potency [1] > 20 µM

C[C@]12CC[C@H](O)CC1=CCC1C2CC[C@]2(C)C(=O)CC[C@@H]12 (stereo partly drawn)
inactive: Potency (C2A) | Potency (CP237) | Potency (CP247) | Potency (JCK)

O=C(Oc1ccccc1)N1CCC2(CCCN(Cc3nccs3)C2)CC1
inactive: Potency [1] > 20 µM

CCCC[N+]1(C)C2CC(OC(=O)C(CO)c3ccccc3)CC1C1OC12 (stereo not drawn)
inactive: Potency (C2A) | Potency (CP211) | Potency (CP237) | Potency (CP247) | Potency (JCK)

CN1CCCC2(CCN(C(=O)Oc3ccccc3)CC2)C1
inactive: Potency [1] > 20 µM

O=C(Oc1ccccc1)N1CCC[C@@]2(CCN(Cc3ccccc3)C2)C1
inactive: Potency [1] > 20 µM

O=C(Nc1ccccc1)N1CCCC2(CCN(C(=O)Oc3ccccc3)CC2)C1
inactive: Potency [1] > 20 µM

ClC1=C(Cl)C2(Cl)C3C4C=CC(C4)C3C1(Cl)C2(Cl)Cl (stereo not drawn)
inactive: Potency [2] | Potency [6]
active: Potency [3] 39.8 µM | Potency [4] 50.1 µM | Potency [5] 50.1 µM

c1ccc(N=Nc2ccccc2)cc1
inactive: activity change, negative = cytotoxicity [7] 1.26% | Potency [8] | Potency [9] | Potency [10] | Potency [11] | Potency [12] | Potency [2] | Potency [13] | Potency [3] | Potency [14] | Potency [15] | Potency [4] | Potency [5] | Potency [6]

CCNc1nc(Cl)nc(NC(C)C)n1
inactive: activity change, negative = cytotoxicity [7] -4.9% | Potency [8] | Potency [9] | Potency [10] | Potency [11] | Potency [12] | Potency [2] | Potency [13] | Potency [3] | Potency [14] | Potency [15] | Potency [4] | Potency [5] | Potency [6]

O=C(Nc1cccc(F)c1)N1CCC2(CC1)CCN(C(=O)Oc1ccccc1)CC2
inactive: Potency [1] > 20 µM

C=CCc1ccc2c(c1)OCO2
inactive: activity change, negative = cytotoxicity [7] -3.41% | Potency [8] | Potency [9] | Potency [10] | Potency [11] | Potency [12] | Potency [2] | Potency [13] | Potency [3] | Potency [14] | Potency [15] | Potency [4] | Potency [5] | Potency [6]

COC(=O)NC(=S)Nc1ccccc1NC(=S)NC(=O)OC
inactive: activity change, negative = cytotoxicity [7] -2.43% | Potency [8] | Potency [9] | Potency [10] | Potency [11] | Potency [12] | Potency [2] | Potency [13] | Potency [3] | Potency [14] | Potency [15] | Potency [4] | Potency [5] | Potency [6]

O=S1OCC2C(CO1)C1(Cl)C(Cl)=C(Cl)C2(Cl)C1(Cl)Cl (stereo not drawn)
active: activity change, negative = cytotoxicity [7] -80.3% | Potency [10] 25.1 µM
inactive: Potency [8] | Potency [2] | Potency [13] | Potency [14] | Potency [15] | Potency [4]

O=C(O)COc1ccc(Cl)cc1Cl
inactive: activity change, negative = cytotoxicity [7] 9.64% and 3.72% | Potency [8] | Potency [9] | Potency [10] | Potency [11] | Potency [12] | Potency [2] | Potency [13] | Potency [3] | Potency [14] | Potency [15] | Potency [4] | Potency [5] | Potency [6]

C=CCc1ccc(OC)cc1
inactive: activity change, negative = cytotoxicity [7] -8.37% | Potency [8] | Potency [9] | Potency [10] | Potency [11] | Potency [12] | Potency [2] | Potency [13] | Potency [3] | Potency [14] | Potency [15] | Potency [4] | Potency [5] | Potency [6]

CCNC[C@H](O)c1cccc(O)c1
inactive: Potency (C2A) | Potency (CP211) | Potency (CP237) | Potency (CP247) | Potency (JCK)

CCOCN(C(=O)CCl)c1c(C)cccc1CC
active: Potency [3] 50.1 µM
inactive: activity change, negative = cytotoxicity [7] 4.55% | Potency [9] | Potency [11] | Potency [12]

Cc1nc2cnc(N3CCNCC3)nc2n(C)c1=O
inactive: Potency [1] > 20 µM
